The whole screen tested about 640,000 compounds, of which about 9,300 (1.5%) were called active. This is one part of a sample in which actives are shown more often than they occur. Cut-off read from the data, not from the text of the source: active = inhibition above about 32%; inactive = the rest.
Experiment: TEAD-YAP interaction inhibition, primary screen, TEAD-YAP interaction inhibitor project, luminescence, HEK-TIYL cells (AID 1259422);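 note: 0% = median of test compound wells and 100% = reference inhibitor wells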
Details: TEAD-Gal4/YAP UAS-luciferase luminescence, at 9.12 µM, active compounds read high

SMILES | inhibition
O=C(Nc1nc2ccccc2s1)c1sc2ccccc2c1Cl | 38.5% (active)
O=C(CN1C(=O)COc2ccc(Cl)cc21)Nc1ccccc1F | 3.36% (inactive)
CNC(=O)c1cc(F)ccc1Nc1cc(Nc2ccc3[nH]ncc3c2)ncc1C(F)(F)F | 27.2% (inactive)
O=C1C(Nc2ccc(F)c(F)c2)=C(N2CCCC2)C(=O)c2ccccc21 | -1.87% (inactive)
Cn1nnc2c(N3CCN(CC(=O)Nc4ccccc4F)CC3)ncnc21 | 3.56% (inactive)
O=C(Nc1ccc2c(c1)OCCO2)Nc1nnc(N2CCCCCC2)s1 | -9.25% (inactive)
COCCOC(=O)C1=C(C)NC2=C(C(=O)CC(c3ccccc3)C2)C1c1cc(OC)ccc1OC (centres undefined) | 8.28% (inactive)
CCN(CC)c1ccc2cc(-c3nnc(Nc4cc(Cl)ccc4OC)s3)c(=O)oc2c1 | 5.73% (inactive)
Oc1c(C(c2cccnc2)N2CCOCC2)ccc2cccnc12 (centres undefined) | 29% (inactive)
Cc1ccc(NC(=O)CN2CCN(c3ccc(Cl)cc3)CC2)cc1Br | -5.18% (inactive)
Cc1cc(C(=O)Nc2ccccc2C(F)(F)F)ccc1[N+](=O)[O-] | -8.76% (inactive)
O=C(Nc1ccc(F)c(F)c1)c1ccc(N2CC3CC(C2)c2cccc(=O)n2C3)c(NC(=O)c2cccc(C(F)(F)F)c2)c1 (centres undefined) | -14.9% (inactive)
CC(Oc1cccc2cccnc12)C(=O)NNC(=S)NC(=O)c1cc2ccccc2oc1=O (centres undefined) | 3.86% (inactive)
CC(C)CC(NC(=O)C(Cc1ccccc1)NC(=O)OC(C)(C)C)C(=O)O (centres undefined) | 1.85% (inactive)
CCN(CC)C1CCN(C(=O)c2cc(COc3ccc4ncccc4c3)on2)C1 (centres undefined) | 14.7% (inactive)
Cn1c(=O)[nH]c(=O)c2c1nc(N(CCO)Cc1ccccc1)n2Cc1ccccc1Cl | -2.54% (inactive)
COC(=O)c1cc(C(=O)N2CC(C)CC(C)C2)cc([N+](=O)[O-])c1 (centres undefined) | 1.59% (inactive)
N#Cc1ccc(C(=O)Nc2ccc(Cc3ccncc3)cc2)c(F)c1 | 55.3% (active)
O=C(/C=C/c1ccccn1)c1ccc2c(c1)OCO2 | -21.2% (inactive)
Cc1nc2c(c(=O)[nH]1)CN(Cc1cccn1C)CC2 | -16.9% (inactive)

SMILES | inhibition
COc1ccc(CCNC(=O)CCn2c(SCc3cccc(Cl)c3)nc3ccccc3c2=O)cc1OC | -6.64% (inactive)
COC(=O)c1ccc(C(=O)NCC2CCC3(CCN(Cc4ccccn4)CC3)O2)cc1 (centres undefined) | 9.59% (inactive)
O=C(Nc1ccc(N2CCOCC2)cc1)c1csc(Nc2ccc(-n3ccnc3)cc2)n1 | 17.6% (inactive)
C(/C=C/c1ccccc1)=Nc1ccc(N2CCOCC2)cc1 | 18.8% (inactive)
CSCCC(=O)Nc1nc2ccccc2[nH]1 | -12.9% (inactive)
Cc1cc(C)nc(/N=C(/NC(=O)c2ccc(F)cc2)Nc2ccc(F)cc2F)n1 | 2.84% (inactive)
COc1cc(OC)cc(C(=O)N/N=C(\C)CC(=O)NC2CCCCCCC2)c1 | 54.5% (active)
COC(=O)CCCC(=O)N1CCOCCOCCN(C(=O)CCCC(=O)OC)CCOCCOCC1 | 7.88% (inactive)
O=C(Nc1ccc2[nH]ncc2c1)c1ccnc(OC2CCN(Cc3ccccc3)CC2)c1 | 82% (active)
Cc1cccc(NC(=O)Cn2c(-c3cccs3)noc2=O)c1 | 33.3% (active)
CNC(=O)c1ccccc1Nc1cc(Nc2ccc(C(=O)N(C)C)cc2)ncc1C(F)(F)F | 77.1% (active)
Cc1ccc(NC(=O)CSc2nc3cc4c(cc3cc2C#N)OCCO4)cc1 | 20.6% (inactive)
O=C1C(=O)N(Cc2cccnc2)C(c2cccc(Br)c2)/C1=C(/O)c1ccccc1 (centres undefined) | -12.1% (inactive)
COc1ccc(NC(=O)CN2CCN(C)CC2)c(OC)c1 | -0.51% (inactive)
CC(C)C(=O)NCC1CCC2(CCN(Cc3ccc4ccccc4c3)CC2)O1 (centres undefined) | 9.09% (inactive)
CCOc1ccc(NC(=O)C2=C(C)NC(=O)NC2c2ccc(Cl)cc2)cc1 (centres undefined) | 11% (inactive)
COC(=O)c1cnn2c(C(F)(F)F)cc(-c3ccc(Br)cc3)nc12 | 13.7% (inactive)
CCOC(=O)c1c(NC(=S)NC(=O)c2ccccc2)sc2c1CC(C)(CC)OC2 (centres undefined) | 8.08% (inactive)
Cc1ccc(C2SCC(=O)N2c2ccc(C)cc2)cc1 (centres undefined) | 35.1% (active)
NS(=O)(=O)c1cccc(N=C2C(=O)Nc3ccc([N+](=O)[O-])cc32)c1 | -2.91% (inactive)

SMILES | inhibition
N#Cc1ccccc1S(=O)(=O)Nc1ccc(Cl)cc1 | 7.64% (inactive)
COc1cccc(OC)c1C(=O)Nc1ccc(C)cc1 | -5.7% (inactive)
O=C1CS(=O)(=O)C(c2ccccc2[N+](=O)[O-])N1c1ccc(Oc2ccc(Cl)cc2)cc1 (centres undefined) | 11.6% (inactive)
O=C(NCCOc1ccccc1)c1cnc(N2CCCC2CO)s1 (centres undefined) | 81.8% (active)
COc1ccc(CCNc2nc(Nc3ccc(-n4ccnc4)cc3)nc3c2ncn3-c2ccsc2)cc1 | 65.1% (active)
CC(=O)N1c2ccccc2N=C(c2ccc(C)cc2)CC1c1ccc([N+](=O)[O-])cc1 (centres undefined) | 2.03% (inactive)
Fc1cccc(Cn2nnc(-c3ccc4c(c3)OCO4)n2)c1 | -36.6% (inactive)
Nc1nc(SCC(=O)Nc2ccc3c(c2)C(=O)c2ccccc2C3=O)n[nH]1 | -48.4% (inactive)
CC(=O)N1CCc2cc(S(=O)(=O)NCCC(=O)O)ccc21 | 0.75% (inactive)
CNC(=O)c1cc(F)ccc1Nc1cc(Nc2ccc(NC(C)=O)cn2)ncc1C(F)(F)F | 84.8% (active)
COc1ccc2nc(/C(C#N)=C\c3ccc(N4CCOCC4)cc3)[nH]c2c1 | -25.6% (inactive)
COc1ccc(/C=N/NC(=O)CNc2cccc3ccccc23)cc1Cl | 8.35% (inactive)
CCOc1ccc(NS(=O)(=O)c2ccc(Cl)cc2)cc1 | 3.58% (inactive)
OCCN1CCN(C(c2ccc(F)cc2)c2ccc3cccnc3c2O)CC1 (centres undefined) | 87.9% (active)
CCc1cc(C)cc(OCC(O)Cn2c(C)nc3ccccc32)c1 (centres undefined) | 26.7% (inactive)
Cc1c(C(c2ccc3c(c2)OCCO3)c2c(C)n(C)n(-c3ccccc3)c2=O)c(=O)n(-c2ccccc2)n1C | 1.2% (inactive)
COC(=O)NNc1ncnc(N)c1[N+](=O)[O-] | 2.66% (inactive)
COc1ccc(CNc2nc(Nc3ccc(OC)cc3)nc3cc(OC)c(OC)cc23)cc1 | 1.6% (inactive)
c1ccc(Cc2nn3c(Cn4cnc5ccccc54)nnc3s2)cc1 | 6.31% (inactive)

— PubChem BioAssay AID1259422 (The Scripps Research Institute Molecular Screening Center, 2018)
